The nature of assay [1]: NCI Yeast Anticancer Drug Screen. Data for the rad50 strain (AID 155).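 Note: 0% = growth of vehicle-only cultures of the same strain.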 The following applies: S. cerevisiae rad50 strain growth inhibition; at 50.0 µM; stronger effect = higher value. The gist of the method:
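Relative growth inhibition (compound vs vehicle) was measured in yeast with a defined repair-gene alteration.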

Assay [2] is described as follows: NCI Yeast Anticancer Drug Screen. Data for the mec2-1 strain (AID 157). To be noted: S. cerevisiae mec2-1 strain, at 50.0 µM, stronger effect = higher value. The gist of the method:
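Strain: mec2-1 (DNA repair/cell cycle alteration). Compound exposure, then growth measured; inhibition expressed relative to vehicle.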

Assay [3] can be described thus: NCI Yeast Anticancer Drug Screen. Data for the sgs1 mgt1 strain (AID 161).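 Note: 0% = growth of cultures given vehicle only.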 The following applies: S. cerevisiae sgs1 mgt1 strain, at 50.0 µM, stronger effect = higher value. The gist of the method:
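Inhibition of yeast growth, normalised to vehicle-treated controls, is reported for a strain bearing genetic alterations in DNA damage repair.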

Assay [4] is described as follows: NCI Yeast Anticancer Drug Screen. Data for the cln2 rad14 strain (AID 165).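 Note: 0% = growth equal to vehicle treated cultures.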 The following applies: S. cerevisiae cln2 rad14 strain, at 50.0 µM, stronger effect = higher value. The gist of the method: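 Compounds are applied to the cln2 rad14 yeast strain, and growth is then compared with that of vehicle-treated cultures to give inhibition.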
The nature of assay [5]: NCI Yeast Anticancer Drug Screen. Data for the bub3 strain (AID 167). To be noted: S. cerevisiae bub3 mutant strain, at 50.0 µM, stronger effect = higher value. The gist of the method: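 Screening used yeast with an engineered genetic alteration affecting cell cycle control. Compound-exposed cultures were compared with vehicle cultures, and reduced growth was taken as inhibition.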

The nature of assay [6]: NCI Yeast Anticancer Drug Screen. Data for the mlh1 rad18 strain (AID 175). The following applies: S. cerevisiae mlh1 rad18 strain growth inhibition; at 50.0 µM; stronger effect = higher value. The gist of the method: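 Read-out is yeast growth inhibition, calculated against vehicle-only controls. The compound was applied to a strain engineered with DNA damage repair alterations.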

We go through 19 compounds from PubChem BioAssay (NCI).

Compounds without any hit were thinned out: in the full panel of roughly 79,000, 15% have a hit. Values without a mark were called inactive. The source made the active and inactive calls. Cut-off read from the data, not from the text of the source: active = growth inhibition above about 70%; inactive = the rest.

As to `Cc1ccc(SCC(OCn2cnc3c(Cl)nc(N)nc32)[C@H](C)F)cc1` (some centres undefined), the growth inhibition in assay [1] was 32.2%; in assay [2], 23.4%; in assay [3], 56.5%; in assay [4], 24.9%; in assay [5], 66%; in assay [6], -50.9%.

In the case of `CC(=O)/C(=N/O)C(C)C`, the growth inhibition is 4.6% in assay [1]; -3.5% in assay [2]; 6.35% in assay [3]; -0.35% in assay [4]; -0.45% in assay [5]; 2.8% in assay [6].

`C=CCn1c(=O)cc[nH]c1=S`: the growth inhibition was -11.6% in assay [1]; -13.2% in assay [2]; -24.7% in assay [3]; 3.4% in assay [4]; -1.05% in assay [5]; -21.2% in assay [6].

`CCc1ccc(Cc2ccc(CC)c(NC(=O)C(=O)C3NC(=S)NC3=O)c2CC)c(CC)c1NC(=O)C(=O)C1NC(=S)NC1=O` (centres undefined): the growth inhibition in assay [1] was -5.2%; in assay [2], -9.5%; in assay [3], 5.25%; in assay [4], 5.1%; in assay [5], 3.85%; in assay [6] it was -3.65%.

Turning to `Cc1ccc(S(=O)(=O)[N-]C2C(=O)c3ccccc3C(=O)C2[n+]2cccc(C(N)=O)c2)cc1` (centres undefined), the growth inhibition is -1.75% in assay [1]; 2% in assay [2]; 9.5% in assay [3]; 4.55% in assay [4]; 8.8% in assay [5]; -38.8% in assay [6].

Regarding `COc1ccc(/C=N/Nc2c([N+](=O)[O-])cc(C)cc2[N+](=O)[O-])cc1`, the growth inhibition in assay [1] is 35.1%; in assay [2], 13.2%; in assay [3], 16.3%; in assay [4] it was 13%; in assay [5], 11.8%; in assay [6] it was 7.8%.

In the case of `O=C(CC1C(=O)Nc2ccccc2S1(=O)=O)Nc1cc(Cl)ccc1Cl` (centres undefined), the growth inhibition in assay [1] was 0.15%; in assay [2], -30.8%; in assay [3], 7.25%; in assay [4], 15.1%; in assay [5], 4.5%; in assay [6] it was -12.3%.

For the compound `O=C(/C=N/O)Nc1cccc(Cl)c1I`, the growth inhibition in assay [1] was 18.4%; in assay [2] it was -5.2%; in assay [3], 30.1%; in assay [4] it was 2.95%; in assay [5] it was 12.6%; in assay [6], 10.4%.

Consider `O=c1cc([N+](=O)[O-])c2c([nH]1)CCC2`, for which the growth inhibition in assay [1] is -5.3%; in assay [2] it was 1.3%; in assay [3], 12.8%; in assay [4], -27.8%; in assay [5] it was -6.15%; in assay [6] it was -0.5%.

As for `CCCC1OCC(O)C(C(O)C(=O)CN(Cc2ccccc2)Cc2ccccc2)O1` (centres undefined), the growth inhibition is 0.1% in assay [1]; 1.35% in assay [2]; 1.55% in assay [3]; -9.5% in assay [4]; -3.8% in assay [5]; 3.75% in assay [6].

On to `O=[N+]([O-])c1ccc(/C(=C/c2ccc(F)cc2)S(=O)(=O)c2ccccc2)o1`, for which the growth inhibition is 37.4% in assay [1]; 19.4% in assay [2]; 50.3% in assay [3]; -0.65% in assay [4]; 8.4% in assay [5]; 39.4% in assay [6].

Take `O=C(NCCCN1CCN(CCCNC(=O)Nc2ccc(Br)cc2)CC1)Nc1ccc(Br)cc1`: the growth inhibition in assay [1] is 27.7%; in assay [2] it was 10.8%; in assay [3], 38.4%; in assay [4], 12.2%; in assay [5], -1.5%; in assay [6] it was 23.4%.

Turning to `c1ccc(C2(c3ccccc3)SC2(c2ccccc2)c2ccccc2)cc1`, the growth inhibition in assay [1] is -13.9%; in assay [2], -7.75%; in assay [3], -11.1%; in assay [4], -24.1%; in assay [5] it was 2.15%; in assay [6] it was -6.65%.

`CCOC/N=C(/N)NC#N`: the growth inhibition in assay [1] was 25.6%; in assay [2] it was 2.35%; in assay [3] it was 10.8%; in assay [4], 13.1%; in assay [5] it was -3.4%; in assay [6], 33.1%.

Take `CCCCS/C=C1\CC2OC(=O)C3(C)CCCC(C)(C1=O)C23` (centres undefined): the growth inhibition in assay [1] is -1.85%; in assay [2] it was 15.2%; in assay [3], 8.15%; in assay [4], -3%; in assay [5] it was 11.5%; in assay [6] it was 26.6%.

In the case of `Cc1cc(Br)ccc1N=Cc1ccc(C=Nc2ccc(Br)cc2C)cc1`, the growth inhibition in assay [1] was -6.75%; in assay [2] it was -17.6%; in assay [3] it was -11.8%; in assay [4], -2.5%; in assay [5] it was -3.65%; in assay [6] it was -0.2%.

With `O=C(c1ccccc1)C(c1ccccc1)n1nc2c(c1-c1ccccc1)CCCC2` (centres undefined), the growth inhibition in assay [1] is 84.4% (active); in assay [2], 87.2% (active); in assay [3], 83.9% (active); in assay [4] it was 88.4% (active); in assay [5], 86.4% (active); in assay [6], 91.4% (active).

Regarding `CC1=C/C(=N\O)C(C(O)(C(F)(F)F)C(F)(F)F)C(C)(C)C1` (centres undefined), the growth inhibition in assay [1] is -37.7%; in assay [2], -39%; in assay [3] it was -17.4%; in assay [4] it was -12.5%; in assay [5], -7.35%; in assay [6] it was 2.9%.

As for `COC(=O)C1=C(O)C(C(=O)OC)[C@@]2(O)[C@@H](C(=O)OC)[C@H](C)C[C@@H]1[C@@H]2C(=O)OC` (some centres undefined), the growth inhibition in assay [1] was 41.6%; in assay [2] it was 15.4%; in assay [3], 47%; in assay [4] it was -1.05%; in assay [5], 23.1%; in assay [6] it was 38.5%.
